Measurements taken from publication PMC4552634, “A New Set of Chemical Starting Points with Plasmodium falciparum Transmission-Blocking Potential for Antimalarial Drug Discovery” (PLoS ONE, 2015).
About 3,200 (25%) of roughly 13,000 compounds showed an effect of 50% or more. Some of the results follow.

system: P. falciparum stage V gametocytes; design: BacTiter-Glo ATP luminescence viability of purified stage V gametocytes in 384-well plates, per cent inhibition versus DMSO; conditions: 48 h, 5 µM; inhibitor

SMILES | % Inhibition [%]
COc1ccc2nccc([C@@H](O)CN3CCC(NCCOc4ccc(F)cc4F)CC3)c2c1 [TCMDC-140645] | 94.72
CCC[C@@H]([C@@H](CC1CCC(C)CC1)C(=O)N[C@@H](CCCCNC(=O)c1ccccn1)C(=O)Nc1nccs1)N(O)C=O (stereo partly drawn) [TCMDC-138151] | 22.92
CCCOc1c(CCNCCCCNCCc2ccc3ccccc3c2OCCC)ccc2ccccc12 [TCMDC-137950] | 113.4
Cc1cccc2nc(-c3ccc(-c4cccc(CN5CCCCC5)c4)s3)[nH]c12.O=C(O)C(F)(F)F [TCMDC-133911] | -13.55
Cc1cccc2[nH]c(-c3cccc(-c4ccc(NC(=O)NCc5cccc(F)c5)cc4)c3)nc12 [TCMDC-133289] | 46.25
CN(c1ccc(NC(=O)Nc2cc(C(F)(F)F)ccc2F)cc1)c1ccnc(NCCN2CCOCC2)n1 [TCMDC-141590] | 51.14
N#Cc1ccc(NC(=O)c2ccc(C(=O)NCCCCN3CCC(c4ccc5c(c4OCCOC4CCCCO4)CCCC5)CC3)cc2)cc1 (stereo not drawn) [TCMDC-138789] | 80.58
Cc1nc(-c2nc(NCc3ccncc3)ncc2-c2ccsc2)sc1C [TCMDC-125359] | 15.84
CN(c1ccc(F)cc1)S(=O)(=O)c1ccc(Cl)c(C(=O)Nc2cccc(C#N)c2)c1 [TCMDC-123717] | 11.84
CC(CN(C)C)C(=O)Nc1ccc(-c2cccc(-c3nc4ccccc4[nH]3)c2)cc1 (stereo not drawn) [TCMDC-137099] | -5.672
CCN(CC)CCN(Cc1ccc(-c2ccc(C(F)(F)F)cc2)cc1)C(=O)Cn1c(CCc2ccc(F)c(F)c2F)nc(=O)c2ccccc21 [TCMDC-140952] | 68.69
OCc1c(Cl)cc(Cl)cc1CNCCCNc1nc2ccccc2[nH]1 [TCMDC-140012] | -23.66
OC(c1n[nH]c(=S)n1-c1ccccc1)C(O)c1n[nH]c(=S)n1-c1ccccc1 (stereo not drawn) [TCMDC-125763] | 1.463
COc1ccc2nccc([C@@H](O)CN3CCC(NCc4cc5c(F)ccc(F)c5[nH]4)CC3)c2c1 [TCMDC-140739] | -16.25
CC(C)(C)CCOC(=O)N1CCc2c(cc(O)c(O)c2Cl)C(c2ccc(O)cc2)C1 (stereo not drawn) [TCMDC-141981] | -77.14
O=C(NC1CC1)c1ccc(N2CCC(Cc3ccccc3)CC2)c([N+](=O)[O-])c1 [TCMDC-123724] | 45.67
Cc1cc(NC(=O)Nc2ccc3ccn(C)c3c2)c2ccccc2n1 [TCMDC-140057] | 10.89
COc1cc(Nc2ncnc3cc(OC)c(OC)cc23)cc([N+](=O)[O-])c1 [TCMDC-138138] | 82.08
CCC(C)(C)c1ccc2nc(N)nc(N)c2c1C [TCMDC-137829] | -16.15
CCN(CC)CCNc1c2ccc(Cl)cc2nc2ccc(OC)nc12 [TCMDC-137937] | -10.21
COc1cc(NC(=O)Nc2ccc(Br)cc2C(=O)Nc2ccc(Br)cc2)cc(OC)c1OC [TCMDC-139733] | 85.99

SMILES | % Inhibition [%]
Clc1ccc(CNc2nc(NCCc3cnc[nH]3)nc(N3CCCC4CCCCC43)n2)cc1 (stereo not drawn) [TCMDC-139743] | 10.44
CCC(C)c1ccc(NC(=O)Nc2ccc(Cn3ncc(N4CCCNCC4)c(Cl)c3=O)cc2)cc1 (stereo not drawn) [TCMDC-133313] | -21.93
N#Cc1ccc(C(=O)Nc2ccc(Cl)c(N3CCN(CCc4ccccc4)CC3)c2)cc1 [TCMDC-133534] | -15.74
Cc1cccc(NC(=O)N(Cc2cc3cc(C)cc(C)c3[nH]c2=O)C2CC2)c1 [TCMDC-123651] | 4.214
Cc1cccc(C(=O)NCCCN2CCC(NC(=O)/C=C/c3ccc(Cl)c(Cl)c3)CC2)c1 [TCMDC-133355] | -67.88
Cc1cccc(C(=O)N2CCN(Cc3cccc(NC(=O)c4ccco4)c3)CC2)c1 [TCMDC-136323] | 80.03
NC(N)=Nc1ccc(NC(=O)Nc2ccc(N=C(N)N)cc2)cc1 [TCMDC-137208] | -16.48
CN(C)c1ccc(NC2=NC(C)(C)N=C(N)N2)cc1 [TCMDC-124346] | 7.678
O=C(NC1CCC(N2CCCC(OCc3ccccc3)C2)CC1)c1cc2ccccc2[nH]1 (stereo not drawn) [TCMDC-132892] | 14.17
Cc1ccc(C(c2nnnn2C2CCCC2)N(Cc2ccco2)Cc2ccccc2Cl)cc1 (stereo not drawn) [TCMDC-123569] | 15.39
CN1CCN(c2cccc(-c3nnc(-c4ccc(OCC(=O)NCc5cccc(C(F)(F)F)c5)c([N+](=O)[O-])c4)o3)c2)CC1 [TCMDC-134941] | -68.92
CN1CCN(CC(O)CNC(=O)Nc2ccc(Br)cc2)CC1 (stereo not drawn) [TCMDC-134635] | 15.1
Cc1cc(N[C@@H](Cc2ccccc2)C(=O)Nc2ccccc2)nc(NCCc2ccc(F)cc2)n1 [TCMDC-134790] | 26.02
CCc1c[nH]c2c(N3CCCCC3=O)cc(C(=O)N[C@@H](Cc3ccccc3)[C@H](O)CNCc3cccc(OC)c3)cc12 [TCMDC-134156] | 3.442
COc1cc(Cc2cnc(N)nc2N)cc(OCCCS(=O)(=O)O)c1OC [TCMDC-137357] | -4.274
COc1cc2c(c(Cl)c1OC)CCN(Cc1ccccc1)CC2c1ccc(NC(=O)C(F)(F)F)cc1 (stereo not drawn) [TCMDC-132075] | 32.93
CCC1CN2CCc3c([nH]c4ccc(OC)cc34)C2CC1CC1NCCc2cc(OC)c(OC)cc21 (stereo not drawn) [TCMDC-142010] | -39.55
CCC(C)OC(=O)C1=C(C)NC2=C(C(=O)CC(c3ccc(OC)c(OC)c3)C2)C1c1ccc(O)cc1 (stereo not drawn) [TCMDC-125619] | 13.43
CC1SC(=S)NC1C(=O)O (stereo not drawn) [TCMDC-131380] | 9.711
O=c1cc(NCCCNCc2cccc(SC(F)(F)F)c2)[nH]c2ccccc12 [TCMDC-139420] | -38.07
COc1ccc2nccc([C@@H](O)CN3CCC(NCc4cnc5c(c4)NC(=O)CS5)C(F)C3)c2c1 (stereo partly drawn) [TCMDC-141716] | 19.26

SMILES | % Inhibition [%]
O=C(/C=C/c1ccc(Cl)c(Cl)c1)NCCCCCN1CCCC(CNC(=O)/C=C/c2ccccc2)C1 (stereo not drawn) [TCMDC-139582] | 30.13
CCn1cnc2c(Nc3cccc([N+](=O)[O-])c3)nc(N3CCC(N4CCCCC4)CC3)nc21 [TCMDC-124437] | 69.16
Cc1cc(NC(=O)Nc2ccc3nc(C)oc3c2)c2cc(Cl)ccc2n1 [TCMDC-140076] | 38.43
O=C(Nc1cccc(-c2nn3ncccc3c2-c2ccnc(Nc3cccc(-c4cnco4)c3)n2)c1)c1c(F)cccc1F [TCMDC-135550] | -49.22
Cc1cc(N2CCCC2)nc(Nc2ccc(NC(=O)Cc3ccccc3)cc2)n1 [TCMDC-124967] | -3.146
Cn1cncc1-c1ccc2ncnc(Nc3ccc4c(cnn4Cc4ccccc4)c3)c2c1 [TCMDC-137781] | -8.163
CN1C(=O)OC[C@@H]1Cc1ccc2[nH]cc(C3=CCN(Cc4ccccc4)CC3)c2c1 [TCMDC-137790] | 15.2
CCn1cc(C=C2Oc3c(ccc(O)c3CN3CCCCC3)C2=O)c2cc(OC)ccc21 [TCMDC-124887] | 12.33
CC(C)Nc1cc(C(=O)N[C@@H](Cc2ccccc2)[C@H](O)CNCc2cccc(C(F)(F)F)c2)c(F)c(N2CCCCS2(=O)=O)c1 [TCMDC-135538] | 3.895
CCn1c(C)cc(C=C2SC(=Nc3ccccc3)NC2=O)c1C [TCMDC-124456] | -43.68
Oc1ccc(Cl)cc1CN1CCC2(CCCN(CC3CCC3)C2)C1 (stereo not drawn) [TCMDC-124637] | -23.05
COc1cc(NC(=O)CCCCCCCN2CCN(C)CC2)c2ncccc2c1 [TCMDC-138214] | -6.593
Cc1ccc2c(NN=CC=Cc3ccccc3)cc(C)nc2c1 [TCMDC-142075] | -22.28
CCc1ccc(C2CCN(CCCCNC(=O)c3ccc(NC(=O)c4ccc(Cl)cc4)cc3)CC2)c(OCCO)c1 [TCMDC-138703] | 131.2
N=C(N)NCCN(Cc1ccccc1)c1ccc(Cl)cc1 [TCMDC-131838] | 72.85
CC(CN1CCN(C)CC1)C(=O)Nc1ccc(-c2cccc(-c3nc4ccc(C(F)(F)F)cc4[nH]3)c2)cc1 (stereo not drawn) [TCMDC-137149] | 40.39
O=C(Nc1ccccc1)N(Cc1ccccc1-c1cccc(CNC2CCCC2)c1)C1CCN(Cc2ccccc2)CC1 [TCMDC-140581] | 108.7
CCNc1cc(C(=O)N[C@@H](Cc2ccccc2)[C@H](O)CNC2CCCC2)cc(N2CCCC2=O)c1 [TCMDC-138844] | 16.89
O=C(NCC1CCN(Cc2ccsc2)C1)c1cc(-c2cccc(C(F)(F)F)c2)cs1.O=C(O)C(F)(F)F (stereo not drawn) [TCMDC-134478] | -49.55
CCN1CCN(Cc2ccc3nc(-c4cc(C)n(Cc5cc(Cl)ccc5OCc5ccccc5)n4)[nH]c3c2)CC1 [TCMDC-136884] | 23.91
CC(Nc1ccnc2cc(Cl)ccc12)c1ccc(S(N)(=O)=O)cc1 (stereo not drawn) [TCMDC-125107] | 16.92

SMILES | % Inhibition [%]
FC(F)(F)c1cccc(CNC2CCN(CC3CCCCC3)CC2)c1 [TCMDC-141660] | -52.78
COc1cc(C(=O)N2C(c3nccs3)C(C(=O)N(OC)C(C)c3ccccc3)CC2(CC(C)C)C(=O)OC(C)(C)C)ccc1C(C)(C)C (stereo not drawn) [TCMDC-135187] | 35.9
O=C(C=Cc1ccc(Cl)c(Cl)c1)NCCCCCN1CCC(CCCNC(=O)c2sc3ccccc3c2Cl)CC1 [TCMDC-139573] | 86.01
Cc1cc(CNCCCCCCNCc2ccc(-c3ccccc3)cc2)ccc1O [TCMDC-140412] | 99.09
CN1CCN(CCCNc2ncc3c(-c4ccc(NC(=O)Nc5cc(C(F)(F)F)ccc5F)c(F)c4)nn(C)c3n2)CC1 [TCMDC-141611] | 81.4
CC(C)C[C@H](NC(=O)c1cc2ccccc2s1)C(=O)N[C@H]1CCN(Cc2ccc(I)c(OC3CCN(C)C3)c2)C1 (stereo partly drawn) [TCMDC-140288] | 64.78
COc1ccc2c(c1)CCCC2NCCCCNC(=O)c1ccc(NC(=O)c2ccc(Cl)cc2)cc1 (stereo not drawn) [TCMDC-138690] | 6.749
OC(CNC1CCCCC1)Cn1c2ccc(I)cc2c2cc(I)ccc21 (stereo not drawn) [TCMDC-124074] | 101.6
CNc1nc(N/N=C/c2cc3c(cc2[N+](=O)[O-])OCO3)nc(Nc2cccc(C(F)(F)F)c2)n1 [TCMDC-124216] | 15.24
NCCCNc1nccc(N2CCc3ncnc(Nc4ccc(OCc5cccc(F)c5)c(Cl)c4)c3C2)n1 [TCMDC-135456] | 85.39
O=C(C=Cc1ccc(Cl)c(Cl)c1)NCCCCCN1CCC(CCNS(=O)(=O)c2ccc(F)cc2)CC1 [TCMDC-139585] | 78.1
COCCCNc1nc2cc(OC)c(OC)cc2c2nc(-c3ccccc3)nn12 [TCMDC-124408] | 0.2335
Cc1cccc(CNc2nc(C)cc(N[C@@H](Cc3ccccc3)C(=O)NC3CCCC3)n2)c1 [TCMDC-134886] | 14.7
COc1ccc2nccc(N3CCC(NCCNS(=O)(=O)c4ccc5c(c4)NC(=O)CS5)C3)c2n1 (stereo not drawn) [TCMDC-134527] | -17.46
NC(=O)c1cccc(Nc2nccc(Nc3ccc(Oc4c(Cl)cccc4Cl)c(Cl)c3)n2)c1 [TCMDC-138594] | -30.34
CC(=O)Nc1ncc(C(=O)Nc2cccc(-c3ccc(-c4nc5c(C)cccc5[nH]4)cc3)c2)s1 [TCMDC-136913] | 10.82
COc1ccc2nc(N(CCCn3ccnc3)C(=O)C=Cc3cccs3)sc2c1 [TCMDC-124926] | -10.06
CCOc1cc(Cl)c(C(C)NC(=O)c2cccc(OC)c2)cc1OCC (stereo not drawn) [TCMDC-125450] | 81.4
